High-throughput results as filed in PubChem.
Hits are enriched below; roughly 3.5% of the tested compounds scored in any of these assays.
FBW7 activator – FBW7 E3 ligase activators, primary screen, biochemical, AlphaScreen, human. AlphaScreen FBW7–phospho-cyclin E peptide binding, activator screen. normalized activity (activation), % at 26.1 µM. 650,000 compounds, 0.13% hits; in the data active = normalized activity above about 1.9%;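 note: purified mutant Fbw7 with reduced substrate affinity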
GPR151 activ – activators of human GPR151, primary screen, cell-based, PathHunter beta-arrestin, luminescence | activation, % at 11.2 µM | AID 1508602, 2020 | PathHunter beta-arrestin GPR151 cells | G-protein coupled receptor 151 (Homo sapiens), Q8TDV0 | 650,000 compounds, 1% hits; in the data active = activation above about 4.9%
Target sequence (Q8TDV0 whole entry, looked up): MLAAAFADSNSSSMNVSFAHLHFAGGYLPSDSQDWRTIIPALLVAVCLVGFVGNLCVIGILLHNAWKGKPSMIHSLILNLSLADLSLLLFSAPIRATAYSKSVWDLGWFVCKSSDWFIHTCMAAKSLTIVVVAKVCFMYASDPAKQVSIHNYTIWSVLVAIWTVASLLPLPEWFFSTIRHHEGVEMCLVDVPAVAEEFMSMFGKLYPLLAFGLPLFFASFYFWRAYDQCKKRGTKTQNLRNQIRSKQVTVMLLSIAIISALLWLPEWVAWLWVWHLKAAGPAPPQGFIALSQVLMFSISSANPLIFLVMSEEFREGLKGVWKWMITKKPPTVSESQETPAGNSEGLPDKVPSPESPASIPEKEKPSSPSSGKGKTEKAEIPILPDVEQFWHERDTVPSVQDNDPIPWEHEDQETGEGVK
TEAD-YAP block – TEAD-YAP interaction inhibition, primary screen, TEAD-YAP interaction inhibitor project, luminescence, HEK-TIYL cells; TEAD-Gal4/YAP UAS-luciferase luminescence; inhibition, % at 9.12 µM; 640,000 compounds, 1.4% hits; AID 1259422, 2018; in the data active = inhibition above about 32%
MITF inh – MITF inhibitors, primary screen, biochemical, AlphaScreen, human. inhibition, % at 2.6 µM. Microphthalmia-associated transcription factor (Homo sapiens), O75030. AlphaScreen MITF homodimerization, bead proximity signal. 650,000 compounds, 0.91% hits; in the data active = inhibition above about 50%
Numbers stand for hits; 0 = inactive.

SMILES	FBW7 activator	GPR151 activ	TEAD-YAP block	MITF inh
COc1cc(CN2CCN(c3ccccn3)CC2)cc(Br)c1O	0	0	0	0
COCCOC(=O)C1=C(N)OC2=C(C(=O)CCC2)C1c1ccc(Br)cc1 (configuration not stated)	0	0	0	0
NC(=O)c1ccsc1NC(=O)/C=C/c1ccccc1	0	0	81	0
CN(C)CCN(C)Cc1ccc(O)c([N+](=O)[O-])c1	0	0	0	0
CC1(C)CC(N2CCOCC2)=C/C(=N\c2ncn[nH]2)C1	0	0	0	0
COC(=O)c1cccc(CC2(C)C(=O)Nc3c(Cl)cccc32)c1 (configuration not stated)	0	0	0	0
c1cnc(Nc2nc(NC3CC3)c3ncn(-c4ccsc4)c3n2)nc1	0	0	50.1	0
CC(C)(C)CN1CCN(Cc2nc(-c3ccc(F)cc3)cs2)CC1CCO (configuration not stated)	0	0	44	0
COc1ccc(OC)c(N(CC(=O)NC(C)C)S(=O)(=O)c2ccccc2)c1	0	0	0	0
CC(C)Oc1ccc(C(=O)Nc2nc3ccccc3s2)cc1	0	0	73	0
COc1cc(O)cc(OC)c1OC	0	0	63	0
CN1C(c2ccccc2)=CC(c2ccccc2)n2nnnc21 (configuration not stated)	0	0	0	0
Cc1cc2ccccc2c(=O)n1CC(=O)N1CCN(c2ccccc2)CC1	0	0	0	0
Cc1cccc2cc3c(nc12)OCC(=O)N(Cc1ccccc1)C3	26	0	58	0
CCOC(=O)c1c(-c2ccc(OC)cc2)csc1NC(=O)CSc1ncn[nH]1	0	0	35	0
Clc1ccc(-n2ncc3c(N4CCCCCC4)ncnc32)cc1	0	0	90.5	0
C=C(C)CN1C(=O)NC(CC)(C2CCN(CC3=CC[C@H]4C[C@@H]3C4(C)C)CC2)C1=O (some centres not stated)	0	0	43	0
O=C(CCN1CCN(c2ccccc2)CC1)N/N=C/c1ccc(O)c(O)c1O	0	0	0	70
Cc1ccc(-c2cc(=O)c3cc(Cl)ccc3o2)cc1	0	0	0	0
CCNc1cc(N2CCN(C)CC2)c2noc3c2c1C(=O)c1ccccc1-3	0	0	0	0
CC(O)c1ccc(Nc2nccc(-c3cccc(NS(C)(=O)=O)c3)n2)cc1 (configuration not stated)	0	0	77	0
FC(F)(F)c1cccc(Nc2nc3nonc3nc2Nc2ccc(Cl)cc2)c1	0	0	82	0
O=c1c(CN2CCN(c3cccc(C(F)(F)F)c3)CC2)coc2ccccc12	0	0	62.2	0
CCCCS(=O)(=O)NC1=NCN(Cc2ccccc2)CN1	0	0	0	0
NC(=O)c1ccccc1Nc1cc(NC(=O)Cc2ccc3c(c2)OCO3)ncc1F	0	0	0	0
SMILES	FBW7 activator	GPR151 activ	TEAD-YAP block	MITF inh
O=C(Nc1cccc(O)c1)c1scc2c1CCCC2	0	0	78.9	0
CCc1ccccc1NC(=O)CCC(=O)OCC(=O)c1ccc([N+](=O)[O-])cc1	0	0	0	0
c1cnc(Nc2nc(NCCN3CCOCC3)c3ncn(-c4ccsc4)c3n2)cn1	0	0	66	0
CCOC(=O)c1c(C)[nH]c(C(=O)N/N=C\c2ccc(Br)cc2)c1C	0	0	56	0
COc1ccc(-c2noc(CN(C(=O)c3ccc(OC)c([N+](=O)[O-])c3)C(C)C)n2)cc1	0	0	0	0
Cc1ccc(C(=O)CCC(=O)OCC(=O)Nc2ccccc2C#N)cc1	0	0	0	0
CCN(CC)S(=O)(=O)c1ccc(Cl)c(C(=O)Nc2sc3c(c2C#N)CCC3)c1	0	0	34	0
Cc1ccc(/C=C2/SC(=S)N(CCCC(=O)O)C2=O)cc1	0	0	86	0
COc1ccc(NC(=O)c2sc3nc(N)c(C#N)cc3c2N)cc1	18	0	0	0
COc1cc(C(=O)/C=C/c2ccc(OCC(N)=O)cc2)cc(OC)c1OC	2.0	0	0	0
CC(=O)Nc1ccc(Nc2nc3ccccc3n3nnnc23)cc1	0	0	38	0
COc1cccc(CC2(CCC(=O)N3CCOc4ccc(Cl)cc4C3)CCC(=O)N2)c1 (configuration not stated)	0	0	0	0
COc1ccc(-c2cnn3c(NCc4ccc5c(c4)OCO5)ccnc23)c(OC)c1	0	0	0	0
C=CCOc1ccc(/C=C2\SC(=S)N(CCCC(=O)O)C2=O)cc1	0	0	80	0
CCCN(C(=O)c1coc(=O)c2ccccc12)c1cccc(Cl)c1	0	0	68	0
CCOc1ccc(S(=O)(=O)Nc2cc(C(=O)OC)ccc2C)cc1	0	0	54.5	0
Cc1cccc(OCC(=O)Nc2sc3c(c2C(N)=O)CCCC3)c1	0	0	53	0
Nc1n[nH]c(C(=O)N/N=C/c2ccc(O)cc2O)n1	0	0	0	0
C=CCN1C(=O)/C(=C\c2cc(C)n(-c3ccccc3)c2C)C(C(=O)OC)=C1C	0	0	0	0
COc1ccc(/C=C/c2nc3ccccc3c(=O)o2)cc1	0	0	75	0
CCOC(=O)CSc1nc2c(cc1C#N)CCCCC2	0	0	0	0
O=C(Nc1nc2ccc(Br)cc2s1)c1ccccc1Cl	0	0	0	0
Cc1cc(C2C(C#N)=C(N)N(c3ccccc3Cl)C3=C2C(=O)CCC3)c(C)s1 (configuration not stated)	0	0	0	0
COc1cccc(N2CC(O)=C(c3nc4ccccc4[nH]3)C2=N)c1	0	0	37	0
COc1ccc(-n2nc(C(=O)NCC(=O)Nc3ccccc3F)c3ccccc3c2=O)c(OC)c1	0	0	0	0
SMILES	FBW7 activator	GPR151 activ	TEAD-YAP block	MITF inh
CCOC(=O)N1CCC(NS(=O)(=O)c2ccc3[nH]c4c(c3c2)CCCC4)CC1	0	0	57	0
CC1SC2(C(=O)Nc3ccccc32)N(c2ccc(Br)cc2)C1=O (configuration not stated)	0	0	0	0
COc1ccc(C2=NN(C(=O)c3cc(OC)c(OC)c(OC)c3)C(c3ccccc3OC)C2)cc1OC (configuration not stated)	0	0	35	0
COc1ccc(-c2cc(=O)c3cc(O)ccc3o2)cc1OC	0	0	0	0
CCNCc1cc(Br)ccc1OC	0	0	0	0
O=C(Cc1ccc2c(c1)OCO2)Nc1cc(Nc2ccccc2C2=NCCN2)c(Cl)cn1	0	0	0	0
Cc1ccccc1Nc1nc(Nc2ccccc2C)nc(N2CCCCC2)n1	0	0	0	0
O=[N+]([O-])c1ccccc1CN1CCN(c2ncccn2)CC1	0	0	0	0
Clc1ccc(-n2ncc3c(NCCN4CCOCC4)ncnc32)cc1	0	0	42.0	0
COC(=O)c1ccccc1NC(=O)NNC(=O)c1csc(C)c1-c1ccc(C)cc1	0	0	32.5	0
O=C(Nc1ccccc1Cl)c1cc([N+](=O)[O-])ccc1O	0	0	60	0
